Rab9 promoter act: activators of Rab9 promoter; Potency, µM (titrated, usually from 9.22 µM), for inactives: top-dose activation, negative = inhibition, actives largely listed as activators; Huh7 Rab9 promoter-luciferase reporter, luminescence, 24 h; hit rate 2.8% among 320,000; AID 485297; note: % of control where 0% means no effect; nearly all actives have a fitted effect of over 60% in size
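Luminescence read-out: Huh7 cells stably expressing Rab9-luciferase, treated 24 h with compound at 37 °C, then lysed with luciferase reagent for 10 min at ambient before reading.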
KinaseGlo FLuc: Kinase-Glo luciferase inhibition (counter-screen) | Kinase-Glo luciferase, ATP luminescence, 8 min | Potency, µM (highest dose often 38.3 µM), inactives show top-dose activity change, negative = inhibition, most hits filed as inhibitors | hit rate 0.28% among 200,000; note: % is set by controls: 0 for no effect and ±100 for the full control effect; nearly all actives have a fitted effect of over 60% in size
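Luminescence was the read-out, taken after 8-minute incubation at ambient temperature. Luciferase turned over luciferin with 10 uM ATP in imidazole pH 7.2 buffer containing KCl, MgCl2, Tween 20 and BSA.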
NPC1 promoter act: activators of NPC1 promoter. Huh7 NPC1 promoter luciferase reporter, 24 h. Potency, µM (series often up to 9.22 µM), inactives show at the highest dose activation, hits mostly activators. hit rate 2.4% among 320,000; note: % of control where 0% means no effect; nearly all actives have a fitted effect of over 60% in size
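NPC1 promoter–luciferase Huh7 cells; 24 h compound; luminescence.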
SMN2 splice enh: SMN2 splice variant enhancement; Potency, µM (highest dose often 46.1 µM), inactives show at the highest dose activity change, positive = activation, hits mostly activators; HEK293 SMN2-luciferase splicing reporter, luminescence, 30-36 h; hit rate 2.8% among 210,000; AID 1458; note: % of control where 0% means no effect; nearly all actives have a fitted effect of over 55% in size
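qHTS luciferase splicing reporter: luminescence rises when SMN2 exon 7 is included in transfected HEK293 cells. Compound exposure lasted 30-36 h at 37C, with 4.5 mM final sodium butyrate as control, followed by a ONE-Glo read.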
FLuc modulator: firefly luciferase modulation, counter-screen for miR-21 project; P08659; purified FLuc, Km substrates, luminescence inhibition; Potency, µM (titrated, usually from 57.5 µM), for inactives: at the highest dose activity change, negative = inhibition, actives largely listed as inhibitors; hit rate 6.9% among 360,000;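 note: plate controls were vehicle for no effect and reference inhibitor for full effect; nearly all actives have a fitted effect of over 55% in size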
Target sequence (P08659 whole entry, looked up): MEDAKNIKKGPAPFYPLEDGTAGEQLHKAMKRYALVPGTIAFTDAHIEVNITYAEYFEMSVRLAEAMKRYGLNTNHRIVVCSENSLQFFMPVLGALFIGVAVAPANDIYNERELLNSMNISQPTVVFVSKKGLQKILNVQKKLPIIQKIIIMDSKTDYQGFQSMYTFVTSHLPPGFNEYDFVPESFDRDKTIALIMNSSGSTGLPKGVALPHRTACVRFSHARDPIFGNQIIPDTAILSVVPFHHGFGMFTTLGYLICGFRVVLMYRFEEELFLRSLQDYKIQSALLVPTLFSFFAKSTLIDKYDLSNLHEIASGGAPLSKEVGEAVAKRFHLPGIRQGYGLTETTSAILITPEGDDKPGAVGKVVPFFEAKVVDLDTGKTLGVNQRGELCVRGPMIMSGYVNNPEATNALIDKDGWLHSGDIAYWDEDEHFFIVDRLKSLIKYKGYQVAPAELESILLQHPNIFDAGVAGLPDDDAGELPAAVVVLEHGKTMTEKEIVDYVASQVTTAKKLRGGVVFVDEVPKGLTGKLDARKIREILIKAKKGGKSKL
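Purified P. pyralis luciferase, 10 nM final, with Km-level 10 uM D-luciferin and 10 uM ATP in 50 mM Tris acetate pH 7.5, 10 mM Mg acetate, 0.01% Tween-20, 0.05% BSA; 6-point qHTS titration about 60 µM downward; luminescence read.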
ELG1 genotox: inducers of genotoxicity in HEK293T ELG1-luciferase cells. hit rate 1.3% among 330,000. Potency, µM (doses to about 46 µM), for the others: at the top dose activity change, positive = activation, usual class: activators. HEK293T ELG1-luciferase reporter, luminescence, 16 h; note: % of control where 0% means no effect; nearly all actives have a fitted effect of over 60% in size
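Step 1: seed 2,000 HEK293T ELG1-luciferase cells per well. Step 2: add compound or DMSO, incubate 16 hr at 37 °C. Step 3: ONE-Glo, 30 min at room temperature, read luminescence.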
Active calls of the source: *; ? = inconclusive; . = not tested or not shown; [ ] = dose if it differs, or a comment. Rows were chosen to be rich in hits. Some 7.4% of all compounds tested hit in one or more screens of this group. Calls come from the whole dose curve; as a rule, active = well fitted curve in the direction sought with a large enough effect; inconclusive = small, poorly fitted or top-dose-only effect, or another doubt; inactive = no such curve, though single readings can be large; an effect the other way counts as inactive or inconclusive. Potency is the fitted concentration of half-maximal effect.

SMILES	Rab9 promoter act	KinaseGlo FLuc	NPC1 promoter act	SMN2 splice enh	FLuc modulator	ELG1 genotox
C=CCSC1=N/C(=C\C=C\c2ccco2)C(=O)S1	2.0%	-0.7%	5.8%	7.4%	13.5µM*	1.3%
CCC(=O)n1nc(-c2ccc(OC)cc2)nc1SC	?	-4.6%	26.6%	?	19µM*	?
COc1ccc(C(=O)Nc2ccccc2C(=O)NC(Cc2c[nH]c3ccccc23)C(=O)O)cc1 (stereo unspecified)	-3.1%	-1.4%	2.2%	-9.7%	15.1µM*	2.8%
Cc1cc(NC(=S)Nc2ccc(C)c(Cl)c2)n[nH]1	?	2.5%	?	17.8µM*	16.9µM*	?
O=C(N/N=C/c1ccc(N2CCOCC2)cc1)c1cccs1	?	?	2.82µM*	11.2µM*	8.49µM*	?
O=C(O)c1ccccc1-c1ccccc1C(=O)Nc1cccc(-c2nc3ccccc3o2)c1	-3.8%	-7.1%	-0.2%	.	8.49µM*	5.8%
O=C(c1cccs1)N(CCN1CCCCC1)CC1CCCN(C2CCCC2)C1 (stereo unspecified)	?	.	22.9%	.	16.9µM*	17.7%
Cc1ccc(-n2cc(CNCCc3cscn3)c(-c3ccc(F)cc3)n2)cc1	7.5%	1.1%	-1.6%	.	10.7µM*	-0.3%
COc1ccc(-c2coc3cc(O)ccc3c2=O)c(OC)c1	.	-2.4%	.	-0.9%	.	.
CC(C)N1CCc2c(sc(NC(=O)c3nc4ccccc4s3)c2C(N)=O)C1	-1.2%	-6.9%	-0.5%	-9.3%	16.9µM*	1.1%
Cc1ccc(SCc2nc(N)nc(Nc3ccccc3C)n2)c(C)c1	5.5%	4.8%	4.8%	-14.3%	26.9µM*	2.1%
COc1cccc(C(=O)CC2c3c(c(Br)c4c(c3OC)OCO4)CCN2C)c1 (stereo unspecified)	.	-1.4%	.	14.4%	.	.
Cn1cccc1C(=O)N1CCC2(CCCN(Cc3ccncc3)C2)CC1	.	-0.3%	.	-11.5%	.	.
Cc1ccc(CCC(=O)Nc2ccccc2F)s1	?	-23.5%	?	?	7.57µM*	10.3µM*
Cc1nc(NS(=O)(=O)c2ccccc2)sc1C(=O)N/N=C/c1ccccc1	2.5%	.	1.1%	.	9.53µM*	2.6%
COc1cccc2sc3ccc(C#CC4(O)CCCCC4)cc3c(=O)c12	2.82µM*	.	1.58µM*	.	2.13µM*	?
O=C(COc1ccc(Cl)cc1)Nc1ccccc1Cl	-3.7%	.	15.6%	.	16.9µM*	?
N/C(=N\OC(=O)c1ccccc1Cl)c1ccccc1	3.16µM*	?	3.16µM*	11.2µM*	0.379µM*	?
COc1ccc(N=Nc2n(C)c3ccccc3[n+]2C)cc1	?	.	0.708µM*	.	0.0757µM*	0.92µM*
CC(=O)Nc1cccc(NC(=O)COc2ccccc2C)c1	12.3%	.	13.1%	.	15.1µM*	0.8%
COc1ccc(-n2c(=O)c3sc4ccccc4c3n(Cc3ccccc3C)c2=O)cc1OC	.	.	.	5.0%	-1.7%	.
O=C(COc1ccccc1F)NNC(=O)c1ccc2c(=O)n3c(nc2c1)CCC3	4.0%	.	-1.6%	.	-3.2%	7.3%
CCc1c(C(=O)NCCc2cccc(C)c2)[nH]c(C)c1C(C)=O	-0.7%	.	-2.7%	.	-0.5%	-0.7%
CCNc1ncc2nc(-c3ccccc3)c(=O)n(C3CC3)c2n1	.	-3.0%	.	-1.9%	.	.
O=C(COc1ccccc1Cl)Nc1ccc2c(c1)OCO2	?	.	2.82µM*	.	3.38µM*	3.55µM*
Cc1cc(OCC(=O)N(C)C2CCCCC2)ccc1Cl	0.631µM*	-0.2%	0.355µM*	?	2.69µM*	26.3%
Cc1cccc(CN2CCN(Cc3nc4c(s3)CCCC4)CC2CCO)n1 (stereo unspecified)	-1.4%	.	-2.0%	.	-2.1%	-1.6%
O=C(Nc1ccc(Cl)cc1Cl)C1=Cc2ccccc2OC1	1µM*	-3.8%	1.41µM*	?	1.9µM*	2.06µM*
CCCCSc1nnc2c(n1)[nH]c1ccccc12	1.26µM*	0.4%	?	3.55µM*	?	?
CCC1=C2CC[C@H]3C(=O)N(c4ccccc4)C(=O)[C@H]3[C@H]2[C@@]2(Cc3ccccc3)C(=O)N(CC(=O)OC)C(=O)N2C1=O	.	-4.5%	.	7.7%	.	.

Bioassay records deposited in PubChem by National Center for Advancing Translational Sciences (NCATS).
